Screening results: PubChem BioAssay, National Center for Advancing Translational Sciences (NCATS)
ALDH1A1 inh = blocks purified human ALDH1A1 activity; P00352; Potency, µM (highest dose often 75.3 µM), for inactives: at the highest dose activity, negative = inhibition, usual class: inhibitors; actives 7.3% (n = 220,000); Purified ALDH1A1, NADH fluorescence, propionaldehyde substrate;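 also: potency is read from the fitted curve at half-maximal effect; plate controls were no enzyme wells and a reference inhibitor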
IMPase inh = IMPase inhibition in cells; 120,000 tested, under 10 active; CHO-M1 cells, IP1 accumulation, HTRF TR-FRET ratio; AID 901; inhibition (IP1 accumulation), % at 46.1 µM; P97697; active = well fitted curve in the direction sought with a large enough effect in the signal ratio, not every such curve was filed as active; inconclusive = small, poorly fitted or top-dose-only effect, or a change in a side signal; inactive = no such curve, though single readings can be large or run the other way; the % refers to the signal ratio;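 also: cells stimulated with carbachol in lithium chloride buffer; plate controls were DMSO basal wells for no effect and reference inhibitor wells for full effect; higher means more IMPase inhibition seen as more IP1 and lower FRET ratio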
Target sequence (P97697 whole entry, looked up): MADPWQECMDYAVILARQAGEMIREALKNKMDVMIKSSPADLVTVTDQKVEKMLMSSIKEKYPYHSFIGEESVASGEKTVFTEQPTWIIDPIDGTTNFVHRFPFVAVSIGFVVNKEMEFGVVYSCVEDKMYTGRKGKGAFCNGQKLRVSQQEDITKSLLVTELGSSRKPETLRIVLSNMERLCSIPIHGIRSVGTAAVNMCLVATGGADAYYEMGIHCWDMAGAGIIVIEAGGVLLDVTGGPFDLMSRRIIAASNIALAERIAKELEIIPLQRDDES
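The IP-One HTRF competitive assay in carbachol-stimulated CHO-M1 cells quantifies cellular IP1. Compounds spanned up to 46 uM final, and activity is expressed as AC50 from concentration-response fits of the ratio and donor data.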
HPGD inh = blocks human HPGD enzyme activity; purified HPGD, NADH fluorescence kinetic, PGE2 substrate; AID 894; actives 4.3% (n = 150,000); Potency, µM, for inactives: top-dose activity change, negative = inhibition, hits mostly inhibitors; also: potency is read from the fitted curve at half-maximal effect
Target sequence (P15428 whole entry, looked up): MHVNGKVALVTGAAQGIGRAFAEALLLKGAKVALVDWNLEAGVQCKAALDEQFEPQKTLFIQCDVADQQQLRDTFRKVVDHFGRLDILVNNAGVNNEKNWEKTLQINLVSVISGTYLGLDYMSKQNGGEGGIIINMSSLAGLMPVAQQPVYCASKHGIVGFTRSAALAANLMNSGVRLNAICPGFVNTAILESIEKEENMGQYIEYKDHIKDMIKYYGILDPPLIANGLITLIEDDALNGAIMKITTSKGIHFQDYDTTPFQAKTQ
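NADH formation kinetics: reaction with 30 uM PGE2 and 1 mM NAD+ (final), 20 nM enzyme, Tris-HCl pH 8 with Tween 20, after 15 min compound preincubation at room temperature. Fluorescence change, last versus first of five reads.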
* hit, by the source's call; [ ] = another dose, or the depositor's remark. The list is not random: actives were taken first. Their share in the collection is about 9%. Unless noted, calls follow the shape of the dose curve; as a rule, active = well fitted inhibition curve with a large enough effect (not every such curve was filed as active); inconclusive = small, poorly fitted or top-dose-only effect, or another doubt; inactive = no such curve, though single readings can be large or run the other way. Unless noted, % is scaled to controls: 0 for no effect and ±100 for the full control effect.

Results for O=C(COC(=O)c1cccc(S(=O)(=O)N2CCc3ccccc32)c1)Nc1ccc(Cl)cn1 ?
ALDH1A1 inh: -10%; IMPase inh: 11; HPGD inh: -4%

Results for COC(=O)c1ccccc1NC(=O)CSc1nnc(-c2ccc(C)cc2)o1 ?
ALDH1A1 inh: -6%; IMPase inh: -6; HPGD inh: -11%

What do the screens show for `CC(C)=C1SC(N2CCN(c3cccc(Cl)c3)CC2)=NC1=O`?
ALDH1A1 inh: inconclusive; HPGD inh: -22%

Results for Cc1cccc(-c2nc(N3CCN(c4ccc(F)cc4)CC3)c3ccccc3n2)c1 ?
IMPase inh: -5

What do the screens show for `CC(CCC(=O)O)C1CCC2C3C(O)C[C@@H]4CC(O)CC[C@@]4(C)C3CC(O)[C@]12C` (stereo partly specified)?
ALDH1A1 inh: 0%; HPGD inh: 2%

How did CC(C)Cn1c(C(C)C)nc([N+](=O)[O-])c1S(=O)(=O)c1ccc(F)cc1 do in these assays?
ALDH1A1 inh: -7%; IMPase inh: 10; HPGD inh: -10%

What do the screens show for `Cc1csc(SCC(=O)Nc2c(C)n(C)n(-c3ccccc3)c2=O)n1`?
ALDH1A1 inh: 3%; IMPase inh: 4; HPGD inh: -1%

What do the screens show for `O=C(CSc1ncnc2ccccc12)NCC(=O)c1ccccc1`?
ALDH1A1 inh: 13%

How did CNc1ccc(Br)cc(C(=O)/C=C/c2cccc(OC)c2)c1=O do in these assays?
ALDH1A1 inh: 14µM*; IMPase inh: 10; HPGD inh: 7.9µM*

How did [O-][N+]1=c2ccc(Nc3ccccc3)cc2=NC12CCCCC2 do in these assays?
ALDH1A1 inh: 3.5µM*; IMPase inh: 19; HPGD inh: -20%

What do the screens show for `S=C(NCCc1ccccc1)Nc1ccccc1Cl`?
ALDH1A1 inh: -5%; HPGD inh: -26%

How did O=C(CSC1=NCCS1)Nc1ccccc1F do in these assays?
ALDH1A1 inh: 8.9µM*; IMPase inh: 0; HPGD inh: 28µM*

How did C=CCn1c(/N=C/c2ccc(N(C)C)cc2)nc2ccccc21 do in these assays?
ALDH1A1 inh: 4%; IMPase inh: 1

Results for C/C(=N\Nc1ccc(F)cc1F)c1ccc(F)cc1 ?
ALDH1A1 inh: inconclusive; IMPase inh: 0; HPGD inh: -7%

Results for O=C(O)CN1CCCC1=Nc1ccccc1 ?
ALDH1A1 inh: 89µM*; IMPase inh: -4; HPGD inh: -8%

Results for O=C(CSc1ncnc2c1nnn2Cc1ccccc1)NC1CCCC1 ?
ALDH1A1 inh: 8%

Results for O=C(Nc1ccccc1)c1ccc(S(=O)(=O)N2CCOCC2)cc1 ?
ALDH1A1 inh: -8%; IMPase inh: -5; HPGD inh: -13%

How did COCc1c(C#N)c(NCCc2ccccc2)nc(C)c1[N+](=O)[O-] do in these assays?
ALDH1A1 inh: 3%; IMPase inh: 10; HPGD inh: -18%

How did COCCCNC(=S)Nc1ccccc1[N+](=O)[O-] do in these assays?
ALDH1A1 inh: 22µM*

Results for CCOC(=O)CNCCC(=O)c1ccc(Br)cc1 ?
ALDH1A1 inh: 0.28µM*; HPGD inh: inconclusive

Results for N#CCCCSC1=C(C#N)C(c2ccccc2Cl)CC(=O)N1 (stereo unspecified) ?
ALDH1A1 inh: inconclusive; IMPase inh: -7; HPGD inh: -13%

Results for CC(=O)Nc1cccc(C(=O)N/N=C/c2ccccc2F)c1 ?
ALDH1A1 inh: 4%; HPGD inh: 35µM*

What do the screens show for `CC(C)c1ccc(NC(=O)C(c2ccc3c(c2)OCO3)N2CCN(C(=O)c3ccco3)CC2)cc1` (stereo unspecified)?
ALDH1A1 inh: inconclusive; IMPase inh: 14; HPGD inh: -24%

Results for Cc1cccc(NC(=S)NNc2ncc(C(F)(F)F)cc2Cl)c1 ?
ALDH1A1 inh: 28µM*; HPGD inh: -18%

Results for Cc1ccc(CC2SC(=O)NC2=O)cc1Cl (stereo unspecified) ?
ALDH1A1 inh: 32µM*; IMPase inh: -11; HPGD inh: -22%

What do the screens show for `COc1ccc(NC(=O)c2cc3c(s2)CCC(C)C3)cc1S(=O)(=O)N1CCOCC1` (stereo unspecified)?
ALDH1A1 inh: 16µM*; HPGD inh: -12%

Results for COc1ccc(S(=O)(=O)N2CCN(CCC(=O)Nc3ccccc3F)CC2)cc1 ?
ALDH1A1 inh: 1.1µM*; IMPase inh: 2; HPGD inh: -11%

What do the screens show for `COC(=O)C1=C(C)N=C2SC(C#N)=C(N)N2C1c1cccc(OC)c1` (stereo unspecified)?
ALDH1A1 inh: 13µM*; IMPase inh: 0; HPGD inh: -10%

How did Cc1ccc(C(CCN(Cc2ccccc2)C(=O)c2ccco2)c2ccco2)cc1 (stereo unspecified) do in these assays?
ALDH1A1 inh: 20µM*; HPGD inh: inconclusive

How did Cc1ccccc1-c1ccc(C(=O)Nc2cccc(F)c2)o1 do in these assays?
ALDH1A1 inh: inconclusive; HPGD inh: -13%

What do the screens show for `CCc1ccc(NC(=O)CSc2nnc(Cc3cccn3C)n2-c2ccc(OC)cc2)cc1`?
ALDH1A1 inh: inconclusive; IMPase inh: 2; HPGD inh: -9%

How did NC(=O)CSc1nc(-c2ccccc2)c(-c2ccccc2)o1 do in these assays?
ALDH1A1 inh: -1%; IMPase inh: 2; HPGD inh: 10%

Results for COc1cc(OC)c2c(c1O)OC(c1ccccc1)CC2=O (stereo unspecified) ?
ALDH1A1 inh: -1%

How did COCC(C)Nc1nc(C)c(C(C)=O)s1 (stereo unspecified) do in these assays?
ALDH1A1 inh: -1%

How did COC(=O)[C@@H]1C[C@H]2CC[C@H](O)C[C@H]2N1Cc1ccccc1OS(=O)(=O)c1ccc(C)cc1 do in these assays?
ALDH1A1 inh: inconclusive; HPGD inh: -8%

What do the screens show for `O=C(OCc1cncs1)c1cccs1`?
ALDH1A1 inh: 10%

How did Cn1nc(C(F)(F)F)c(CNC(=O)C(C)(C)CCl)c1N1CCOCC1 do in these assays?
ALDH1A1 inh: 4%

What do the screens show for `CC(C)CN1C(=O)c2ccc(C(=O)Nc3ccncc3)cc2C1=O`?
ALDH1A1 inh: 0.63µM*; IMPase inh: 8; HPGD inh: -3%

How did O=c1c2c(nc3nc(NCc4ccccc4Cl)[nH]n13)CCC2 do in these assays?
ALDH1A1 inh: 2%

What do the screens show for `O=C(Cc1ccccc1)N1CCN=C1SCc1cccc([N+](=O)[O-])c1`?
ALDH1A1 inh: -8%

How did C=CCOC(=O)C1=C(C)OC(N)=C(C#N)C1c1ccc2c(c1)OCO2 (stereo unspecified) do in these assays?
ALDH1A1 inh: inconclusive; IMPase inh: 9; HPGD inh: inconclusive

Results for CN(C)c1ccnc(Oc2ccccc2)c1C#N ?
ALDH1A1 inh: inconclusive; IMPase inh: 5; HPGD inh: inconclusive

How did COc1ccc(-c2ccc(=O)n(Cc3cccc([N+](=O)[O-])c3)n2)cc1 do in these assays?
ALDH1A1 inh: 0%
